Compound activity as filed in PubChem BioAssay.
D3 ag = D3 dopamine receptor (human) agonism; P35462; D3R DiscoveRx beta-arrestin cells, luminescence, 90 min; max activation, %; 0.58% of 410,000 active; AID 652048; in the data active = max activation above about 30%; also: 0% is about no effect
Target sequence (P35462 whole entry, looked up): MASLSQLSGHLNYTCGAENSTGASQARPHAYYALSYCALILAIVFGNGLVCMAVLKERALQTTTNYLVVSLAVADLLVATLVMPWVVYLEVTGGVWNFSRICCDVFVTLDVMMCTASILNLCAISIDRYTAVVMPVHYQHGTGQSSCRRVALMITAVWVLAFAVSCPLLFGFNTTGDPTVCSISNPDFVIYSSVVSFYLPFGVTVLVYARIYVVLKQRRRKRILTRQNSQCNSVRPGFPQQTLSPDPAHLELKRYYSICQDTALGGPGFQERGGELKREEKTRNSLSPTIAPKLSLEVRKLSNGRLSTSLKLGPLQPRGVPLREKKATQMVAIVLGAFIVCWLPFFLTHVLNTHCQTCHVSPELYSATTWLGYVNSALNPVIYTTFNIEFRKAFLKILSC
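Cells at 1500/well, incubated overnight, then treated with pinned compounds (dopamine as control) for 90 min at 37 degrees C. DiscoveRx reagent added for 30 - 60 minutes at room temperature; luminescence read.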
D3 antag = blocks the human D3 dopamine receptor | max response, negative = inhibition, % | 2.5% of 360,000 active | D3R cells, DiscoveRx beta-arrestin luminescence, antagonist mode; hits give low values | AID 652054; in the data active = max response below about -50%; inconclusive = no clear call, values can overlap the other calls; also: % is scaled to controls: 0 for no effect and ±100 for the full control effect
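Cells plated overnight at 1500 cells/well, then exposed to library compounds with dopamine controls for 90 minutes at 37 degrees C. DiscoveRx reagent added for 30–60 minutes at room temperature; luminescence read, quantitative HTS format.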
a7 integrin act = integrin-mediated muscular dystrophy alleviation activation. alpha7betagal myoblasts, beta-gal FDG fluorescence, 48 h. Potency, µM (series often up to 38.3 µM), without a hit: top-dose activation, hits mostly activators. 0.064% of 350,000 active. AID 624291; active = well fitted activation curve with a large enough effect; inconclusive = small, poorly fitted or top-dose-only effect; inactive = no such curve, though single readings can be large or run the other way;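 also: potency is read from the fitted curve at half-maximal effect; 100% = response of the positive control SU9516; nearly all actives have a fitted effect of over 60% in size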
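Alpha7betagal+/- myoblasts (passage 13) were plated 16-24 hr, then exposed to compounds (1:260 dilution of DMSO stock) for 48 hours at 37C. After MPER lysis, β-galactosidase reporter activity was read as FDG fluorescence (ex 480/em 540) after 30 minutes.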
Starred values were filed as active, the others as inactive. Only some compounds are listed: those with a hit (about 2.9% of all), similar ones and a draw of the others.

Screening Cc1cc(F)ccc1N1CCC(N2CCN(CCC(C)C)C(CCO)C2)CC1 (centres undefined) returned D3 ag -9, D3 antag inconclusive and a7 integrin act -65%.
For CCN(c1ccccc1)S(=O)(=O)c1ccc(F)cc1 the results were D3 ag 1, D3 antag -53* and a7 integrin act -7%.
For CNC(=O)c1ccccc1S(=O)c1ccccc1C#N (centres undefined) the results were D3 ag -7, D3 antag -22 and a7 integrin act 8%.
`COCCNC(=O)C1CCCN(C(=O)c2oc3ccccc3c2C)CC1` (centres undefined) gave D3 ag -5 and D3 antag 0.
N#Cc1c(NC(=O)c2ccccc2)sc2c1CCC2 was read as D3 ag -4, D3 antag -28 and a7 integrin act -8%.
Screening O=[N+]([O-])c1ccc(/C=N\O)o1 returned D3 ag -3.
Screening O=C(Nc1ccccc1)c1ccccc1NC(=O)c1ccccc1[N+](=O)[O-] returned D3 ag -18, D3 antag inconclusive and a7 integrin act -20%.
For OCC[C@@H]1C[C@H](O)[C@@H](O)[C@@]2(Cc3ccccc3CCO2)O1 the results were D3 ag -2, D3 antag 0 and a7 integrin act 4%.
`COc1ccc(CC(=O)NCCN2CCOCC2)cc1` gave D3 ag -1, D3 antag 10 and a7 integrin act -1%.
O=S1(=O)N=C2CCCCCN2C(c2ccccc2)N1 (centres undefined) was read as D3 ag 1, D3 antag -1 and a7 integrin act -7%.
`COc1cc(OC)nc(Nc2nc(C(N)CCc3ccccc3)cs2)n1` (centres undefined) gave D3 ag 34* and D3 antag 7.
`CCCCOC(=O)c1ccc(NC(=O)c2c(N)n(C)c(=O)[nH]c2=O)cc1` gave D3 ag 2, D3 antag 27 and a7 integrin act 22%.
`COc1ccc(CCNC(=O)C2CCN(S(=O)(=O)c3ccc(OC)cc3)CC2)cc1` gave D3 ag 2, D3 antag 2 and a7 integrin act 6%.
For Cc1ccc(CNCc2ccccc2Cl)cc1 the results were D3 ag -13, D3 antag -67* and a7 integrin act 8%.
Cc1cc2cc3c(cc2nc1SCC(=O)O)CCC3 was read as D3 ag -2, D3 antag -3 and a7 integrin act -30%.
`COc1cccc(/C=N/Nc2cc(-n3nc(C)cc3-c3ccccc3)ncn2)c1O` gave D3 ag 38*, D3 antag 24 and a7 integrin act -22%.
For CCOP(=O)(/C(C#N)=C(\C)O)c1ccccc1 (centres undefined) the results were D3 ag -5, D3 antag 2 and a7 integrin act 0%.
CC(Oc1ccc(Cl)cc1Cl)C(=O)Nc1cccnc1 (centres undefined) was read as D3 ag -3, D3 antag -53* and a7 integrin act 6%.
C1=CC2CC1CC2CN1CCN(c2ccccc2)CC1 (centres undefined) was read as D3 ag -9, D3 antag -54* and a7 integrin act -29%.
For CN1CC(=O)N(CC(=O)NCc2ccc3c(c2)OCO3)C1=O the results were D3 ag -3, D3 antag -20 and a7 integrin act 25%.
Screening CC1CCCN(CCCOc2ccccc2-c2ccccc2)C1 (centres undefined) returned D3 ag -18, D3 antag -67* and a7 integrin act -65%.
Screening Cc1cnc(NC(=O)Cc2c[nH]c3ccccc23)s1 returned D3 ag -8, D3 antag -28 and a7 integrin act 1%.
`COc1ccc(S(=O)(=O)NCC2CCCO2)cc1Cl` (centres undefined) gave D3 ag 4, D3 antag 26 and a7 integrin act 14%.
For C[C@@H]1CN([C@@H](C)CO)C(=O)CCCn2nncc2CO[C@H]1CN(C)S(=O)(=O)c1ccc(-c2ccccc2)cc1 the results were D3 ag 5, D3 antag 20 and a7 integrin act 8%.
For CCOC(=O)C1(CC2CCCCO2)CCN(C(=O)Nc2ccc3c(c2)OCO3)CC1 (centres undefined) the results were D3 ag -11, D3 antag -5 and a7 integrin act 5%.
Screening N#C/C(=N\Nc1cccc(Cl)c1)C(=O)c1ccccc1 returned D3 ag 7, D3 antag -86* and a7 integrin act 14%.
Fc1ccc(-n2cc(CNCCc3cccnc3)c(-c3ccccc3Cl)n2)cc1 was read as D3 ag -4, D3 antag -70* and a7 integrin act -24%.
`CCCc1cc(=O)[nH]c(SC(C)C(=O)N2c3ccccc3CC2C)n1` (centres undefined) gave D3 ag -4, D3 antag 35 and a7 integrin act -60%.
CCOc1ccc(CN2CCN(Cc3cc4c(cc3Cl)OCO4)CC2CCO)cc1 (centres undefined) was read as D3 ag -40, D3 antag -64* and a7 integrin act -21%.
CCCCCCCCNCCS(=O)(=O)NCc1ccccc1OC was read as D3 ag -32, D3 antag -60* and a7 integrin act -38%.
`Cn1c(=O)c2c(ncn2CC(=O)Nc2nc(-c3ccccc3Cl)cs2)n(C)c1=O` gave D3 ag 32*, D3 antag 16 and a7 integrin act 12%.
COCc1cc(N2CCCCC2)nc(-c2ccccc2)n1 was read as D3 ag -3, D3 antag 8 and a7 integrin act -2%.
Cc1cc(OCC(=O)Nc2cccnc2)c2c(C)cc(=O)oc2c1 was read as D3 ag 3, D3 antag 16 and a7 integrin act -20%.
For COc1ccc(NC(=O)CC(C)C)c([N+](=O)[O-])c1 the results were D3 ag -5, D3 antag 11 and a7 integrin act 15%.
For O=c1[nH]c(=O)n(Cc2ccco2)c2c1C(C(F)(F)F)(C(F)(F)F)N=C(c1ccc(F)cc1)N2 the results were D3 ag 56*, D3 antag 48 and a7 integrin act 0%.
`CCCOc1cc(NCc2ccccc2)c2ncn(C(C)C)c2c1` gave D3 ag 10, D3 antag 7 and a7 integrin act -13%.
`N#Cc1ccccc1COC(=O)c1ccc2c(c1)OCCO2` gave D3 ag -3, D3 antag 0 and a7 integrin act 25%.
`CC(C)CCN1CCC(CN2C(=S)NC[C@@H]2Cc2ccccc2)CC1` gave D3 ag -50, D3 antag -28 and a7 integrin act 1%.
For CCOc1ccccc1NC(=O)CC1Nc2cc(C)c(C)cc2NC1=O (centres undefined) the results were D3 ag -5, D3 antag -17 and a7 integrin act 3%.
`CC(C)NC(=S)N/N=C1\CCCCc2ccccc21` gave D3 ag -4, D3 antag 2 and a7 integrin act -16%.
For C/C(NCCc1ccc(O)cc1)=C1/CCOC1=O the results were D3 ag 45*, D3 antag 6 and a7 integrin act 16%.
